Data from PubChem BioAssay (NCI).
This is part of a sample that, as a whole, favours compounds with a hit. Of some 79,000 tested, about 15% had one in any assay. Unmarked numbers belong to inactive results. The source made the active and inactive calls. Rule as the data show it: active = growth inhibition above about 70%; inactive = the rest.

Experiments:
[1] = NCI Yeast Anticancer Drug Screen. Data for the rad50 strain (AID 155);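 also: 0% = growth of vehicle-only cultures of the same strain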; details: S. cerevisiae rad50 strain growth inhibition, stronger effect = higher value
In short: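 DNA repair mutant yeast, compound exposure, growth read-out; inhibition is taken relative to vehicle.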

[2] = NCI Yeast Anticancer Drug Screen. Data for the mec2-1 strain (AID 157); details: S. cerevisiae mec2-1 strain, stronger effect = higher value
In short: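 Cells of the genetically defined mec2-1 yeast strain are incubated with test compound. Inhibition of growth is calculated against vehicle-treated controls.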

[3] = NCI Yeast Anticancer Drug Screen. Data for the sgs1 mgt1 strain (AID 161);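 also: 0% = growth of cultures given vehicle only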; details: S. cerevisiae sgs1 mgt1 strain, stronger effect = higher value
In short: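 Mutant yeast exposed to compound; growth scored against vehicle-only wells.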

[4] = NCI Yeast Anticancer Drug Screen. Data for the cln2 rad14 strain (AID 165);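 also: 0% = growth equal to vehicle treated cultures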; details: S. cerevisiae cln2 rad14 strain, stronger effect = higher value
In short: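 The screen exposed genetically defined yeast (cln2 rad14) to test compounds and scored growth inhibition relative to vehicle-treated controls.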

[5] = NCI Yeast Anticancer Drug Screen. Data for the bub3 strain (AID 167); details: S. cerevisiae bub3 mutant strain, stronger effect = higher value
In short: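 In this screen, a yeast mutant lacking normal mitotic checkpoint function is challenged with compound. Relative growth versus vehicle gives the inhibition value.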

[6] = NCI Yeast Anticancer Drug Screen. Data for the mlh1 rad18 strain (AID 175); details: S. cerevisiae mlh1 rad18 strain growth inhibition, stronger effect = higher value
In short: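 Compound-treated yeast growth, normalised to vehicle controls. Strain bears defined DNA repair mutations.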

[7] = at 5.0 µM (retest, dose inferred, filed as 0.5)
[8] = at 50.0 µM (retest, dose inferred, filed as 5.0)

Compound	growth inhibition [1, 7]	growth inhibition [1, 8]	growth inhibition ([1]; at 50.0 µM)	growth inhibition [2, 7]	growth inhibition [2, 8]	growth inhibition ([2]; at 50.0 µM)	growth inhibition [3, 7]	growth inhibition [3, 8]	growth inhibition ([3]; at 50.0 µM)	growth inhibition [4, 7]	growth inhibition [4, 8]	growth inhibition ([4]; at 50.0 µM)	growth inhibition [5, 7]	growth inhibition [5, 8]	growth inhibition ([5]; at 50.0 µM)	growth inhibition [6, 7]	growth inhibition [6, 8]	growth inhibition ([6]; at 50.0 µM)
O=C(O)C(=O)Cc1ccccc1[N+](=O)[O-]	-3%	36%	75.4% (active)	1%	1%	4.9%	-3%	28%	68.3%	1%	3%	-18.6%	-10%	10%	20.5%	-2%	24%	68.2%
O=Cc1c(O)ccc2ccccc12	12%	99% (active)	99.2% (active)	8%	98% (active)	99.4% (active)	11%	99% (active)	99.2% (active)	6%	99% (active)	99% (active)	2%	98% (active)	99.5% (active)	17%	98% (active)	99.2% (active)
C=CC(=O)c1ccc2c(c1)OCCOCCOCCOCCOCCO2	-18%	64%	77.8% (active)	4%	50%	54.5%	-13%	40%	62.8%	20%	42%	4.4%	-4%	78% (active)	78% (active)	0%	86% (active)	59.4%
CN(C)C(=O)c1cc(Br)cc(-c2ccccc2)c1O	4%	77% (active)	55.1%	0%	84% (active)	73% (active)	3%	86% (active)	75.8% (active)	2%	63%	38.6%	1%	88% (active)	87.5% (active)	-4%	92% (active)	51.8%
Cc1ccc2[nH]c3c(c2c1)[n+]([O-])c1ccccc1[n+]3[O-]	5%	16%	-17.4%	3%	-4%	35.5%	-8%	-13%	5.8%	-4%	-7%	-22.5%	-8%	-6%	37.3%	-6%	7%	-0.5%
CCCCCCC(O)CCOC(C)=O (configuration not stated)	-3%	-3%	-19.4%	4%	0%	-13.2%	1%	-3%	-2.15%	2%	-11%	-14.8%	4%	1%	33.1%	-3%	4%	-1.6%
Cc1cc(SCC(=O)c2ccccc2)cc(C)[o+]1	-4%	82% (active)	92% (active)	-5%	80% (active)	95.6% (active)	-7%	44%	56.4%	-6%	1%	17.6%	0%	86% (active)	97.9% (active)	1%	69%	95.4% (active)
Cc1ccc(SCN2CCCCC2)cc1 (tested in a mixture with another compound)	21%	29%	62%	1%	2%	12.6%	23%	22%	35.9%	-10%	18%	0.35%	-9%	4%	1.2%	20%	44%	75.2% (active)
O=C(CNc1ccc([N+](=O)[O-])cc1)Nn1c(-c2ccccc2)nc2ccccc2c1=O	18%	23%	82.1% (active)	3%	26%	70.5% (active)	6%	25%	72.7% (active)	11%	19%	38.8%	4%	54%	91.8% (active)	2%	28%	85.4% (active)
COc1cccc2c1OC(c1ccc(C#N)cc1)C([N+](=O)[O-])=C2 (configuration not stated)	84% (active)	97% (active)	86.2% (active)	84% (active)	98% (active)	90.8% (active)	87% (active)	98% (active)	87.2% (active)	47%	97% (active)	89.8% (active)	74% (active)	98% (active)	89.8% (active)	92% (active)	98% (active)	83.5% (active)
CCOC1(OCC)C(C)C(c2ccccc2)C(c2ccccc2)C1C (configuration not stated)	-3%	-1%	79.3% (active)	-6%	-4%	98.8% (active)	-8%	13%	8.1%	-4%	-2%	98.5% (active)	-8%	-5%	99% (active)	-9%	9%	98.7% (active)
FC(F)(F)c1nc(SCc2ccc(Cl)cc2)n[nH]1	3%	20%	2.45%	0%	1%	-13.8%	-7%	15%	-22.4%	-10%	-17%	38.6%	-9%	0%	-33.4%	-3%	13%	-17.8%
COc1ccc(-c2csc(C)n2)cc1OC	5%	1%	21.4%	2%	4%	3.35%	1%	7%	16.1%	3%	-3%	30.3%	0%	9%	0.25%	2%	11%	8.5%
O=S(=O)(O)CC[S][Sn]([S]CCS(=O)(=O)O)([c]1ccccc1)[c]1ccccc1 (tested in a mixture with another compound)	84% (active)	98% (active)	71.9% (active)	48%	98% (active)	83.2% (active)	92% (active)	97% (active)	88.6% (active)	28%	94% (active)	79.8% (active)	59%	97% (active)	86.2% (active)	94% (active)	96% (active)	90.7% (active)
CC1(c2ccccc2)NC(=O)N(CC(=O)N(c2ccccc2)c2ccccc2)C1=O (configuration not stated)	12%	28%	49.4%	15%	33%	23.6%	9%	30%	33.5%	14%	55%	40.5%	8%	38%	33.7%	12%	39%	52.1%
O=C(OCC1CCCO1)N(c1ccccc1)c1ccccc1 (configuration not stated)	12%	-5%	23.1%	15%	21%	24.3%	18%	20%	46.9%	30%	21%	-11.4%	0%	16%	2%	16%	40%	37.7%
CCCCCCCC/C=C\CCCCCCCC(=O)NCC[N+](C)(C)C	48%	99% (active)	99.2% (active)	17%	100% (active)	99.7% (active)	53%	99% (active)	99.7% (active)	10%	99% (active)	97.4% (active)	83% (active)	100% (active)	99.3% (active)	10%	99% (active)	99.5% (active)
Clc1nc(Cl)nc(N2CCCc3ccccc32)n1	-24%	78% (active)	69.1%	-10%	78% (active)	70.9% (active)	-19%	67%	85.9% (active)	22%	56%	74.7% (active)	-10%	91% (active)	79% (active)	2%	82% (active)	74.3% (active)
CCCCOCN(CC(CC)CCCC)CC(CC)CCCC (configuration not stated)	4%	15%	26%	3%	14%	12.8%	1%	29%	73.4% (active)	4%	10%	5.3%	1%	20%	18.9%	-4%	37%	52.1%
